This is an account of results in PubChem BioAssay (Tox21).

Records with an inconclusive call do not appear. Entries that show only a call come without a potency. Activity calls are given as the source filed them. Calls follow the shape of the dose curve; as a rule, active = well fitted cell-killing curve with a large enough effect in the repeat runs; inconclusive = weak or mixed curves, or effect the other way; inactive = flat fitted curve, though single readings scatter.
Potency is read from the fitted curve at half-maximal effect.

A short description of the assay: Nuclear factor erythroid 2-related factor 2/antioxidant responsive element (Nrf2/ARE) small molecule agonists: qHTS cell viability counter screen in human keratinocytes (AID 1919968). Also: nearly all actives have a fitted effect of over 55% in size. Conditions: KeratinoSens HaCaT ARE cells viability, CellTiter-Fluor, 24 h; series mostly up to 92.4 µM. The source says: U.S. Tox21 Program National Center for Advancing Translational Sciences [NCATS] Division of Preclinical Innovation [DPI] U.S. Environmental Protection Agency [EPA] National Institutes of Environmental Health Sciences [NIEHS] National Toxicology Program [NTP] U.S. Food and Drug Administration [FDA] Tox21 Assay Overview: Oxidative stress has been implicated in the pathogenesis of a variety of diseases ranging from cancer to neurodegeneration. The antioxidant response element (ARE) signaling pathway plays an important role in the amelioration of oxidative stress. The KeratinoSens (Givaudan, Switzerland) is an in vitro test method which quantifies luciferase induction as a measure of activation of Keap1-Nrf2-antioxidationt/electrophile response element (ARE) dependant pathway in HaCaT human keratinocytes stably transfected with a selectable plasmid. The KeratinoSens assay is a cell-based assay with a reporter cell line to detect potential skin sensitizers by their ability to induce the Nrf2/ARE-response. The activation of the report gene under culture conditions can be detected by ONE-Glo Luciferase Assay System (Promega, Madison, WI). This cell line has been used to screen the Tox21 10K compound library to identify agonists that induce oxidative stress. The cytotoxicity of the Tox21 compound library against the KS-ARE cell line was tested in parallel by measuring the cell viability using CellTiter- Fluor assay system (Promega, Madison, WI) in the same wells.
Tox21 Assay Protocol Summary: HaCaT derived cell line KeratinoSens were dispensed at 1,500 cells/5uL/well in 1536-well white wall/solid bottom plates using a Multidrop Combi (ThermoFisher Scientific, Waltham, MA) dispenser. After the assay plates were incubated at 37 C/5% CO2 for 5 h, 23 nL of compounds dissolved in DMSO, positive controls or DMSO only was transferred to the assay plate by a pintool workstation (Kalypsys, San Diego, CA). The plates were incubated at 37 C/5% CO2 for 23 h, followed by addition of 1uL/well of CellTiter-Fluor reagent into the assay plates using a Flying Reagent Dispenser (Aurora Discovery, San Diego, CA) for cell viability readout that measures cytotoxicity. After 1 h incubation at 37 C/5% CO2 the fluorescence intensity was measured using a ViewLux (PerkinElmer, Shelton, CT) plate reader.
For orientation: In qHTS, concentration-response curves come from the screen itself.
For the compound `C/C(=C(/OCCOc1ccc(Cl)cc1)c1ccc(Cl)cc1Cl)n1ccnc1`, the Potency was 13.3 µM (active). Consider `CC(CN)CCCN` (stereo not given), for which the Potency result is “inactive”. Consider `CCOc1ccc(NC(N)=O)cc1`, for which the Potency entry is “inactive”. In the case of `O=[N+]([O-])c1nccn1CO[C@@H](CO)[C@H](O)CO` it was “inactive”; in that of `CC1=C(C/C=C(\C)CCC[C@H](C)CCC[C@H](C)CCCC(C)C)C(=O)c2ccccc2C1=O`, “inactive”. For `Cc1cc(O)c(Cl)c(C)c1Cl`, the Potency entry was “inactive”.

`O=C1CCCCCCCCCCCC(=O)OCCO1`: the Potency result is “inactive”. As for `CC(=O)N[C@@H](CCC(=O)O)C(=O)O`, the Potency entry was “inactive”.

Take `Cc1c[nH]c(=O)[nH]c1=O`: the Potency result is “inactive”. In the case of `CC(CCc1ccc2c(c1)OCO2)NN` (stereo not given), the Potency entry was “inactive”. With `CC(Cc1cccc(C(F)(F)F)c1)NCCOC(=O)c1ccccc1` (stereo not given), the Potency entry was “inactive”.

Consider `CC/C=C\CCCCCCCCCCOC(C)=O`, for which the Potency entry is “inactive”. In the case of `CC(CC(=O)Cl)CC(C)(C)C` (stereo not given) it was “inactive”.

For `CCC1Nc2cc(Cl)c(S(N)(=O)=O)cc2S(=O)(=O)N1` (stereo not given), the Potency entry was “inactive”.

On to `O=C(Nc1ccccc1)OCC(CN1CCCCC1)OC(=O)Nc1ccccc1` (stereo not given), for which the Potency result is “inactive”. For the compound `CCOc1ccccc1OCCN[C@H](C)Cc1ccc(OC)c(S(N)(=O)=O)c1`, the Potency entry was “inactive”. With `Brc1c(NC2=NCCN2)ccc2nccnc12`, the Potency result is “inactive”.

On to `COc1cc2c(cc1OC)[C@@H]1CC(=O)[C@@H](CC(C)C)CN1CC2`, for which the Potency result was “inactive”. In the case of `CCc1ncc(C)[nH]1` it was “inactive”. For `S=C([S-])NCCNC(=S)[S-].[Mn+2]`, the Potency entry was “inactive”. Take `Cc1ncc([C@@H](CCCCCCc2ccc3c(n2)NCCC3)CC(=O)O)cn1`: the Potency result was “inactive”.

On to `O=Cc1ccccc1Cl`, for which the Potency entry was “inactive”. For `CCOc1ccccc1OCC1CNCCO1` (stereo not given), the Potency result is “inactive”. As to `CC[C@@]1(c2ccccc2)NC(=O)N(C)C1=O`, the Potency entry is “inactive”. In the case of `CCC(=O)C1CC(C(C)C)CC=C1C` (stereo not given) it was “inactive”; in that of `C=C(C)[C@@H]1CC=C(C)CC1`, “inactive”. Turning to `CC(=O)N1CCN(c2ccc(OC[C@H]3CO[C@](Cn4ccnc4)(c4ccc(Cl)cc4Cl)O3)cc2)CC1`, the Potency is 54.5 µM (active). Regarding `Nc1ccc(F)cc1F`, the Potency result is “inactive”. For the compound `CCn1nc(C)c2c1C(=O)NCC(c1ccc(O)cc1)=N2`, the Potency entry was “inactive”. As for `CCN(CC)c1ccc(N=Nc2ccccc2)cc1`, the Potency entry is “inactive”. In the case of `Oc1ccc2c(c1)Cc1ccccc1-2` it was “inactive”; in that of `CCC(=O)/C=C/c1ccc(OC)cc1`, “inactive”; in that of `NS(=O)(=O)c1ccc(C(=O)O)cc1`, “inactive”. On to `Clc1ccc2cc3ccccc3cc2c1`, for which the Potency entry is “inactive”. In the case of `CC(N=C(NC#N)Nc1ccncc1)C(C)(C)C` (stereo not given), the Potency entry is “inactive”. In the case of `CCCCCCOc1ccccc1C(N)=O`, the Potency result was “inactive”. On to `N#Cc1ccc(C(c2ccc(C#N)cc2)n2cncn2)cc1`, for which the Potency entry is “inactive”. In the case of `CCOC(=O)NCCOc1ccc(Oc2ccccc2)cc1` it was “inactive”. On to `Nc1ccc(-c2ccc(F)cc2)cc1`, for which the Potency entry is “inactive”. `CCC(C)C(C)=O` (stereo not given): the Potency entry is “inactive”.
